Source: PubChem BioAssay AID1739 (National Center for Advancing Translational Sciences (NCATS), 2009)
Inconclusive results are not listed. Entries that show only a call come without a potency. Active and inactive are the calls of the source. The call rests on the fitted dose curve; in most records, active means well fitted inhibition curve with a large enough effect; inconclusive means small, poorly fitted or top-dose-only effect; inactive means flat fitted curve, though single readings scatter.

Experiment: Counterscreen Assay for Enhancers of SMN2 Splice Variant Expression: Modulation of SMN1 Expression
Description: NIH Chemical Genomics Center [NCGC] NIH Molecular Libraries Probe Production centers Network [MLPCN] MLPCN Grant: R03 MH084179-01 Assay Submitter (PI): Elliot Androphy NCGC Assay Overview: Spinal muscular atrophy (SMA) is caused by insufficient levels of the survival motor neuron protein SMN. The SMN locus on chromosome 5q13 contains two inverted copies of SMN called SMN1 and SMN2 which are 99% identical at the amino acid level. SMN1 is a fully functional protein and SMN2 skips exon 7 90% of the time. Skipping of exon 7 produces non-functional protein product. 10% of the SMN2 protein includes exon 7 and is fully functional. In the SMA disease state, mutations in the SMN1 locus are the cause of the disease state. Because only 10% of SMN2 is of the fully functional form, it is not sufficient to overcome the deficiency produced by the loss of the SMN1 product. A therapy that either increase the amount of SMN2 product made or to increase the inclusion of exon 7 has been proposed for the treatment of SMA. We have designed an assay to identify small molecules that can increase the amount of functional SMN2 product by appending a luciferase reporter gene after the native SMN2 gene, such that inclusion of exon 7 in the expressed product places the luciferase sequence in frame, thus generating functional luciferase enzyme. […]

Structure (SMILES): CCc1ccc2nc(N3CCC(C(=O)N4CCC5(CC4)OCCO5)CC3)sc2c1
- Potency: inactive

Structure (SMILES): CC[C@]1(O)CC(O[C@@H]2CC(N(C)C)C(O)C(C)O2)c2c(cc3c(c2O)C(=O)c2c(O)cccc2C3=O)C1C(=O)OC (some centres not stated)
- Potency: 1120 nM (active)
